Assay results taken from PubChem BioAssay (NCATS).
Records with an inconclusive call do not appear. A call without a number means that no potency is given here. Active and inactive are the calls of the source. Calls come from the whole dose curve; as a rule, active = well fitted curve in the direction sought with a large enough effect; inconclusive = small, poorly fitted or top-dose-only effect, or another doubt; inactive = no such curve, though single readings can be large; an effect the other way counts as inactive or inconclusive.

Experiments:
[1] = qHTS assay to identify small molecule inhibitors of chordoma cells - UCH-1 (AID 1259355); note: nearly all actives have a fitted effect of over 55% in size
In short: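 Screening used approved and investigational drugs in 15-point titration against 800 seeded cells per well. A fixed combination of auranofin with camptothecin, doxorubicin, rubitecan and topotecan followed compound addition, and growth was scored by CellTiter-Glo after 48hr.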

[2] = P-glycoprotein substrates identified in KB-8-5-11 adenocarcinoma cell line, qHTS therapeutic library screen (AID 1346987); details: outcome: dose series up to 44.5 µM unless noted; note: nearly all actives have a fitted effect of over 65% in size; note: potency is the fitted concentration of half-maximal effect
In short: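 Compounds are pinned in dose-response onto KB-8-5-11 cells (500 cells/well, colchicine-free medium) and left 72 h at 37 degree C. CellTiter-Glo luminescence then yields AC50 values.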

[3] = qHTS assay to identify small molecule inhibitors of chordoma cells - UCH-2 (AID 1259356); note: potency is the fitted concentration of half-maximal effect

Question: Which Potency [1] does the source give for C[C@@H]1O[C@@H](OC[C@H]2O[C@@H](Oc3c(-c4ccc(OCCO)c(OCCO)c4)oc4cc(OCCO)cc(O)c4c3=O)[C@H](O)[C@@H](O)[C@@H]2O)[C@H](O)[C@H](O)[C@H]1O here?
Answer: inactive

Question: What about the Potency [2] of the same compound?
Answer: inactive

Question: For O=C(Nc1ccc(O)cc1)c1ccccc1O, which Potency [1] is on record?
Answer: inactive

Question: And the Potency [2]?
Answer: inactive

Question: Which Potency [1] does the source give for CC1=C[C@H](O)CC(C)(C)[C@H]1/C=C/C(C)=C/C=C/C(C)=C/C=C/C=C(C)/C=C/C=C(C)/C=C/C1=C(C)C[C@@H](O)CC1(C)C here?
Answer: inactive

Question: What about the Potency [2] of the same compound?
Answer: inactive

Question: Which Potency [1] does the source give for NC(=O)C1c2ccccc2CCc2ccccc21 here?
Answer: inactive

Question: What about the Potency [2] of the same compound?
Answer: inactive

Question: Which Potency [3] does the source give for N#Cc1ccc2c(c1)N(CCCN1CCC(O)CC1)c1ccccc1S2 here?
Answer: inactive

Question: With NC(=O)Oc1ccc(Cc2ccccc2)cc1 as the compound, how does the Potency [1] read?
Answer: inactive

Question: And the Potency [2]?
Answer: inactive

Question: Which results are given for Cc1cc(-c2ccc(N=Nc3ccc4c(S(=O)(=O)O)cc(S(=O)(=O)O)c(N)c4c3O)c(C)c2)ccc1N=Nc1ccc2c(S(=O)(=O)O)cc(S(=O)(=O)O)c(N)c2c1O?
Answer: Potency [1]: inactive; Potency [2]: 6.51 µM (active)

Question: What does the source list for O=C(OC[C@H]1O[C@](O)(COC(=O)c2cccnc2)[C@@H](OC(=O)c2cccnc2)[C@@H]1OC(=O)c1cccnc1)c1cccnc1?
Answer: Potency [1]: inactive; Potency [2]: inactive

Question: For FC(F)(F)C(F)(F)C(F)(F)C(F)(F)C(F)(F)C(F)(F)F, which Potency [1] is on record?
Answer: inactive

Question: And the Potency [2]?
Answer: inactive

Question: With CCC(O)c1ccccc1 (stereo unspecified) as the compound, how does the Potency [1] read?
Answer: inactive

Question: What about the Potency [2] of the same compound?
Answer: inactive

Question: For COc1cc(NCCCC(C)N)c2ncccc2c1 (stereo unspecified), which Potency [1] is on record?
Answer: inactive

Question: What about the Potency [2] of the same compound?
Answer: inactive

Question: For CC(=O)Oc1cc(C(F)(F)F)ccc1C(=O)O, which Potency [3] is on record?
Answer: inactive

Question: What about the Potency [2] of the same compound?
Answer: inactive

Question: Which results are given for COC(=O)[C@@H](N)CS?
Answer: Potency [3]: inactive; Potency [2]: inactive

Question: Which Potency [3] does the source give for CO/N=C(\C(=O)N[C@@H]1C(=O)N2C(C(=O)[O-])=C(C[n+]3cccc4c3CCC4)CS[C@H]12)c1csc(N)n1 here?
Answer: inactive

Question: What about the Potency [2] of the same compound?
Answer: inactive

Question: Which Potency [3] does the source give for CC(CN1c2ccccc2Sc2cccnc21)N(C)C (stereo unspecified) here?
Answer: inactive

Question: With c1ccc(-n2cnnn2)cc1 as the compound, how does the Potency [3] read?
Answer: inactive

Question: What about the Potency [2] of the same compound?
Answer: inactive

Question: Which Potency [3] does the source give for C=C1[C@H](CO)[C@@H](O)C[C@@H]1n1cnc2c(=O)[nH]c(N)nc21 here?
Answer: inactive

Question: What does the source list for CC1(O)CCC(C(C)(C)O)CC1 (stereo unspecified)?
Answer: Potency [3]: inactive; Potency [2]: inactive

Question: Which results are given for COc1ccc(C(=O)CCC(=O)O)c2ccccc12?
Answer: Potency [3]: inactive; Potency [2]: inactive

Question: Which Potency [3] does the source give for NCC(O)CC(=O)O (stereo unspecified) here?
Answer: inactive

Question: And the Potency [2]?
Answer: inactive

Question: For Cc1ccccn1, which Potency [3] is on record?
Answer: inactive

Question: And the Potency [2]?
Answer: inactive

Question: Which Potency [3] does the source give for Oc1cccc(O)c1O here?
Answer: inactive

Question: What about the Potency [2] of the same compound?
Answer: inactive

Question: For O=C(Cc1cccs1)N[C@@H]1C(=O)N2C(C(=O)[O-])=C(C[n+]3ccccc3)CS[C@H]12, which Potency [3] is on record?
Answer: inactive

Question: What about the Potency [2] of the same compound?
Answer: inactive

Question: Which Potency [3] does the source give for C[N+]1(C)[C@@H]2CC(OC(=O)C(O)(c3cccs3)c3cccs3)C[C@H]1[C@@H]1O[C@@H]12 (stereo partly specified) here?
Answer: inactive

Question: And the Potency [2]?
Answer: inactive

Question: For O=C(OCc1ccccc1)c1cccnc1, which Potency [3] is on record?
Answer: inactive

Question: What about the Potency [2] of the same compound?
Answer: inactive

Question: For C=C1CC[C@H](O)CC1=C/C=C1\CCC[C@]2(C)[C@@H]([C@H](C)/C=C/[C@H](C)C(C)C)CC[C@@H]12, which Potency [3] is on record?
Answer: inactive

Question: And the Potency [2]?
Answer: inactive

Question: Which Potency [2] does the source give for O=C(O)[C@H]1CN(C/C=C/P(=O)(O)O)CCN1 here?
Answer: inactive

Question: For O=C(OC[C@H]1O[C@@H](OC(=O)c2cc(O)c(O)c(OC(=O)c3cc(O)c(O)c(O)c3)c2)[C@H](OC(=O)c2cc(O)c(O)c(OC(=O)c3cc(O)c(O)c(O)c3)c2)[C@@H](OC(=O)c2cc(O)c(O)c(OC(=O)c3cc(O)c(O)c(O)c3)c2)[C@@H]1OC(=O)c1cc(O)c(O)c(OC(=O)c2cc(O)c(O)c(O)c2)c1)c1cc(O)c(O)c(OC(=O)c2cc(O)c(O)c(O)c2)c1, which Potency [3] is on record?
Answer: 16.4 µM (active)

Question: And the Potency [2]?
Answer: 23.1 µM (active)

Question: Which Potency [3] does the source give for COc1ccc(/C=C/C(=O)O)cc1 here?
Answer: inactive

Question: What about the Potency [2] of the same compound?
Answer: inactive

Question: For CCCOc1cc(N)ccc1C(=O)OCCN(CC)CC, which Potency [3] is on record?
Answer: inactive

Question: Which Potency [3] does the source give for O=C(O)c1ccc(NC2OC[C@@H](O)[C@H](O)[C@H]2O)cc1 (stereo partly specified) here?
Answer: inactive

Question: What about the Potency [2] of the same compound?
Answer: inactive

Question: Which results are given for OC1OC[C@@H](O)[C@H](O)[C@@H]1O (stereo partly specified)?
Answer: Potency [3]: inactive; Potency [2]: inactive

Question: With CCOc1cc(-c2nccc3cc(OC)c(OC)cc23)cc(OCC)c1OCC as the compound, how does the Potency [3] read?
Answer: inactive

Question: What about the Potency [2] of the same compound?
Answer: 13 µM (active)

Question: Which Potency [3] does the source give for O=C1/C(=C\c2cccs2)CCC/C1=C\c1cccs1 here?
Answer: inactive

Question: What does the source list for C=C1[C@@H]2CC[C@@H](C2)C1(C)C?
Answer: Potency [3]: inactive; Potency [2]: inactive

Question: With CCCc1nc(C(C)(C)O)c(C(=O)OCc2oc(=O)oc2C)n1Cc1ccc(-c2ccccc2-c2nn[nH]n2)cc1 as the compound, how does the Potency [3] read?
Answer: inactive

Question: Which results are given for CCc1ccc(S(=O)(=O)O)cc1?
Answer: Potency [3]: inactive; Potency [2]: inactive

Question: For C#C[C@]1(O)CC[C@@H]2[C@H]3CCC4=CC(=O)CC[C@H]4[C@H]3C(=C)C[C@@]21CC, which Potency [3] is on record?
Answer: inactive

Question: What about the Potency [2] of the same compound?
Answer: inactive

Question: For CO/N=C(\C(=O)N[C@@H]1C(=O)N2C(C(=O)[O-])=C(C[n+]3ccc(N)n3CCO)CS[C@H]12)c1csc(N)n1, which Potency [3] is on record?
Answer: inactive

Question: What about the Potency [2] of the same compound?
Answer: inactive

Question: For CN(C)CCC(O)(c1ccccc1)c1ccccc1Cl (stereo unspecified), which Potency [3] is on record?
Answer: inactive

Question: With C#C[C@]1(O)CC[C@H]2[C@@H]3CCC4=C(CCC(=O)C4)[C@H]3CC[C@@]21C as the compound, how does the Potency [3] read?
Answer: inactive

Question: With C=CC[C@@H]1/C=C(\C)C[C@H](C)C[C@H](OC)[C@H]2O[C@@](O)(C(=O)C(=O)N3CCCC[C@H]3C(=O)O[C@H](/C(C)=C/[C@@H]3CC[C@@H](O)[C@H](OC)C3)[C@H](C)[C@@H](O)CC1=O)[C@H](C)C[C@@H]2OC as the compound, how does the Potency [3] read?
Answer: inactive

Question: For CC[C@H](C)[C@@H]1NC(=O)[C@H](Cc2ccc(O)cc2)NC(=O)[C@@H](N)CSSC[C@@H](C(=O)N2CCC[C@H]2C(=O)N[C@@H](CC(C)C)C(=O)NCC(N)=O)NC(=O)[C@H](CC(N)=O)NC(=O)[C@H](CCC(N)=O)NC1=O, which Potency [3] is on record?
Answer: inactive

Question: And the Potency [2]?
Answer: inactive

Question: Which Potency [3] does the source give for CC/C(=C(/CC)c1ccc(OP(=O)(O)O)cc1)c1ccc(OP(=O)(O)O)cc1 here?
Answer: inactive

Question: What about the Potency [2] of the same compound?
Answer: inactive

Question: For CC(C)[C@@H](C)/C=C/[C@@H](C)[C@H]1CC[C@H]2/C(=C/C=C3\C[C@@H](O)CC[C@@H]3C)CCC[C@]12C, which Potency [3] is on record?
Answer: inactive

Question: What about the Potency [2] of the same compound?
Answer: inactive

Question: For CN1c2c(nc(N)[nH]c2=O)NCC1CNc1ccc(C(=O)NC(CCC(=O)O)C(=O)O)cc1 (stereo unspecified), which Potency [3] is on record?
Answer: inactive

Question: Which Potency [2] does the source give for CC(C)[C@@H]1CC[C@@H](C)C[C@H]1OC(=O)c1ccccc1O here?
Answer: inactive

Question: Which Potency [3] does the source give for O=C(O)CCC/C=C\C[C@@H]1[C@@H](/C=C/[C@@H](O)COc2cccc(Cl)c2)[C@H](O)C[C@@H]1O here?
Answer: inactive

Question: And the Potency [2]?
Answer: inactive

Question: What does the source list for [O]=[Bi][O][Bi]=[O]?
Answer: Potency [3]: inactive; Potency [2]: inactive
